Assay results reported in PubChem BioAssay AID1159580 (chemical genetic matrix, 2015).
Screen size: about 5,500 compounds; about 2,000 (36%) were called active. Another 18% or so got no clear call; they are omitted. Cut-off read from the data, not from the text of the source: active = normalized growth mostly below about 0.91 (no sharp cut-off); inconclusive = no clear call, values can overlap the other calls; inactive = mostly above about 0.92. The list shows a part of the results.

Test: chemical genetic growth profiling, strain panel (AID 1159580);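 note: tested at 20 µM; growth read once vehicle control cultures reached saturation at 30 °C; 1 = growth at the plate median or of vehicle wells; lower values mean less growth of the strain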
Conditions: S. cerevisiae deletion strains, growth OD
[1] = locus YNL128W, strain TEP1, hits give low values
[2] = locus YPL055C, strain LGE1, hits give low values

Measured: normalized growth

OC[C@H]1O[C@@H](n2cnc3c(NC4CCCC4)ncnc32)C(O)[C@H]1O (some centres undefined)
inactive: locus YAL013W, strain DEP1, hits give low values 0.994 | locus YAL040C, strain CLN3, hits give low values 0.989 | locus YER002W, strain NOP16, hits give low values 1.03 | locus YJR075W, strain HOC1, hits give low values 1.01 | locus YMR263W, strain SAP30, hits give low values 1.03 | [1] 1 | locus YNL175C, strain NOP13, hits give low values 1.03 | locus YNL197C, strain WHI3, hits give low values 1.04 | locus YNL224C, strain SQS1, hits give low values 1 | locus YOR083W, strain WHI5 (second series), hits give low values 1.03 | [2] 1.01

CC1(C)C(=O)CC[C@@]2(C)C1C[C@@H](O)[C@@]1(C)C3=CC(=O)O[C@@H](c4ccoc4)[C@]3(C)CCC21 (some centres undefined)
inactive: locus YAL021C, strain ccr4, hits give low values 1.02 | locus YAL026C, strain drs2, hits give low values 1.02 | locus YAL030W, strain snc1, hits give low values 1.02 | locus YBL061C, strain skt5, hits give low values 1.03 | locus YBR009C, strain hhf1, hits give low values 1.01 | locus YBR021W, strain FUR4, hits give low values 0.967 | locus YBR023C, strain chs3, hits give low values 1.02 | locus YBR171W, strain sec66, hits give low values 1.04 | locus YBR229C, strain ROT2, hits give low values 1.01 | locus YBR231C, strain swc5, hits give low values 1.01 | locus YBR279W, strain paf1, hits give low values 1.01 | locus YCL011C, strain gbp2, hits give low values 1.02 | locus YCL016C, strain dcc1, hits give low values 1.02 | locus YCL029C, strain bik1, hits give low values 0.999 | locus YCL069W, strain vba3, hits give low values 1.02 | locus YCR088W, strain abp1, hits give low values 1.02 | locus YDL005C, strain med2, hits give low values 1.05 | locus YDL035C, strain GPR1, hits give low values 1.01 | locus YDL040C, strain nat1, hits give low values 1.02 | locus YDL074C, strain BRE1, hits give low values 1.01 | locus YDL101C, strain DUN1, hits give low values 1.03 | locus YDL134C, strain PPH21, hits give low values 1.03 | locus YDL185W, strain tfp1, hits give low values 1.02 | locus YDL192W, strain arf1, hits give low values 0.987 | locus YDR001C, strain nth1, hits give low values 1.03 | locus YDR069C, strain doa4, hits give low values 1.01 | locus YDR101C, strain arx1, hits give low values 0.963 | locus YDR137W, strain rgp1, hits give low values 1.05 | locus YDR159W, strain sac3, hits give low values 1.05 | locus YDR162C, strain NBP2, hits give low values 1.01 | locus YDR195W, strain ref2 0.982 | locus YDR297W, strain sur2, hits give low values 1.02 | locus YDR318W, strain mcm21, hits give low values 1.01 | locus YDR334W, strain swr1, hits give low values 1.02 | locus YDR335W, strain msn5, hits give low values 1.01 | locus YDR388W, hits give low values 1 | locus YDR392W, strain spt3, hits give low values 1.03 | locus YDR502C, strain sam2, hits give low values 1.02 | locus YEL003W, strain gim4, hits give low values 1.02 | locus YEL037C, strain rad23, hits give low values 1.02 | locus YEL061C, strain CIN8 (second series), hits give low values 1.03 | locus YEL061C, strain CIN8, hits give low values 1 | locus YER015W, strain faa2, hits give low values 1.01 | locus YER016W, strain bim1, hits give low values 1.03 | locus YER110C, hits give low values 1 | locus YER111C, strain swi4, hits give low values 1.02 | locus YER155C, strain BEM2 (second series), hits give low values 1.03 | locus YER155C, strain BEM2, hits give low values 0.997 | locus YER167W, strain BCK2, hits give low values 0.989 | locus YFR010W, strain ubp6, hits give low values 1.01 | locus YGL078C, strain dbp3, hits give low values 1.03 | locus YGL086W, strain mad1, hits give low values 0.998 | locus YGL167C, strain pmr1, hits give low values 1.04 | locus YGL173C, strain kem1, hits give low values 1.03 | locus YGL227W, strain vid30, hits give low values 1.03 | locus YGL240W, strain doc1, hits give low values 1.02 | locus YGL248W, strain PDE1, hits give low values 1.03 | locus YGL253W, strain hxk2, hits give low values 1.01 | locus YGR135W, strain pre9, hits give low values 1.06 | locus YGR252W, strain gcn5, hits give low values 1 | locus YHR013C, strain ard1, hits give low values 1.03 | locus YHR027C, strain rpn1, hits give low values 1.02 | locus YHR079C, strain IRE1 (second series), hits give low values 0.998 | locus YHR094C, strain hxt1, hits give low values 0.991 | locus YHR129C, strain ARP1, hits give low values 1.01 | locus YHR142W, strain chs7, hits give low values 1.04 | locus YHR200W, strain rpn10, hits give low values 1 | locus YIL066C, strain RNR3, hits give low values 1 | locus YIL073C, strain SPO22, hits give low values 0.977 | locus YIL125W, strain kgd1, hits give low values 0.984 | locus YIR030C, strain dcg1, hits give low values 0.999 | locus YJL092W, strain hpr5, hits give low values 1.03 | locus YJL095W, strain BCK1 (second series), hits give low values 1.01 | locus YJL095W, strain BCK1, hits give low values 1.04 | locus YJL115W, strain asf1, hits give low values 1.04 | locus YJL129C, strain trk1, hits give low values 1.02 | locus YJL134W, strain LCB3, hits give low values 1 | locus YJL154C, strain vps35, hits give low values 1.02 | locus YJL164C, strain tpk1, hits give low values 1.02 | locus YJL166W, strain qcr8, hits give low values 1.02 | locus YJL168C, strain set2, hits give low values 1 | locus YJL187C, strain SWE1 (second series), hits give low values 1.04 | locus YJL187C, strain SWE1, hits give low values 1.02 | locus YKL009W, strain mrt4, hits give low values 1.02 | locus YKL068W, hits give low values 1 | locus YKL085W, strain MDH1 (second series), hits give low values 0.993 | locus YKL085W, strain MDH1, hits give low values 0.993 | locus YKL160W, strain elf1, hits give low values 1.02 | locus YKR001C, strain vps1, hits give low values 0.975 | locus YKR026C, strain gcn3, hits give low values 1.02 | locus YKR091W, strain srl3, hits give low values 1.03 | locus YLL001W, strain dnm1, hits give low values 1.03 | locus YLL026W, hits give low values 1.02 | locus YLL041C, strain sdh2, hits give low values 1 | locus YLR027C, strain aat2, hits give low values 1.02 | locus YLR039C, strain RIC1, hits give low values 1.05 | locus YLR058C, strain SHM2, hits give low values 1.01 | locus YLR102C, strain apc9, hits give low values 1.01 | locus YLR221C, strain rsa3, hits give low values 1.05 | locus YLR258W, strain gsy2, hits give low values 1.01 | locus YLR262C, strain YPT6 (second series), hits give low values 1.06 | locus YLR268W, strain sec22, hits give low values 0.976 | locus YLR320W, strain mms22, hits give low values 1.03 | locus YLR330W, strain CHS5, hits give low values 1 | locus YLR342W, strain FKS1, hits give low values 1.02 | locus YLR357W, strain rsc2, hits give low values 1.02 | locus YLR370C, strain arc18, hits give low values 1.02 | locus YLR371W, strain rom2, hits give low values 0.957 | locus YLR384C, strain iki3, hits give low values 1.03 | locus YLR418C, strain cdc73, hits give low values 1.05 | locus YML016C, strain PPZ1, hits give low values 1.01 | locus YML032C, strain rad52, hits give low values 0.987 | locus YML120C, strain ndi1, hits give low values 1.01 | locus YML124C, strain tub3, hits give low values 0.998 | locus YMR058W, strain fet3, hits give low values 1.01 | locus YMR078C, strain ctf18, hits give low values 1.01 | locus YMR125W, strain sto1, hits give low values 1.04 | locus YMR129W, hits give low values 1.03 | locus YMR205C, strain PFK2, hits give low values 1.05 | locus YMR223W, strain ubp8, hits give low values 1 | locus YMR231W, strain pep5, hits give low values 1.02 | locus YMR307W, strain GAS1, hits give low values 0.91 | locus YNL067W, strain RPL9B, hits give low values 1.04 | locus YNL071W, strain lat1, hits give low values 1.02 | [1] 1.01 | locus YNL153C, strain GIM3, hits give low values 1.04 | locus YNL209W, strain ssb2, hits give low values 1.03 | locus YNL233W, strain BNI4, hits give low values 1.03 | locus YNL248C, strain rpa49, hits give low values 1.03 | locus YNL250W, strain rad50, hits give low values 1.03 | locus YNL271C, strain bni1, hits give low values 0.999 | locus YNL298W, strain CLA4, hits give low values 0.997 | locus YNL307C, strain MCK1, hits give low values 1.01 | locus YNL322C, strain KRE1 (second series), hits give low values 1.03 | locus YNR049C, strain mso1, hits give low values 1.02 | locus YNR052C, strain pop2, hits give low values 1.04 | locus YOL012C, strain htz1 0.777 | locus YOL147C, strain pex11, hits give low values 0.991 | locus YOR001W, strain rrp6, hits give low values 1.03 | locus YOR061W, strain CKA2, hits give low values 1.01 | locus YOR069W, strain VPS5, hits give low values 1.01 | locus YOR070C, strain gyp1, hits give low values 1.02 | locus YOR080W, strain dia2, hits give low values 1.02 | locus YOR083W, strain WHI5, hits give low values 1.02 | locus YOR106W, strain vam3, hits give low values 1.05 | locus YOR136W, strain idh2, hits give low values 1.01 | locus YOR144C, strain elg1, hits give low values 0.997 | locus YOR184W, strain ser1, hits give low values 0.967 | locus YOR265W, strain rbl2, hits give low values 1.03 | locus YOR270C, strain vph1, hits give low values 1.04 | locus YOR290C, strain snf2, hits give low values 1.03 | locus YOR316C, strain cot1, hits give low values 1.01 | locus YPL051W, strain arl3, hits give low values 1.03 | [2] 1.01 | locus YPL078C, strain atp4, hits give low values 1 | locus YPL106C, strain sse1, hits give low values 1.02 | locus YPL240C, strain hsp82, hits give low values 1.01 | locus YPL241C, strain CIN2, hits give low values 0.996 | locus YPR119W, strain clb2, hits give low values 0.995 | locus YPR141C, strain kar3, hits give low values 0.99 | locus YPR163C, strain tif3, hits give low values 0.992 | locus YPR167C, strain met16, hits give low values 1.01 | strain wtn01, hits give low values 0.965
